For 40 sequences, sensor-assay potency score (higher = more potent) results are on record in the OligoGym collection.
Also: reference of the scale not given here.

For one experiment, the target named is XKR5. Put plainly: pooled miR-30 sensor sort-seq; sequence = guide strand. As to conditions: shRNA.
TAGTGTCTCACATTGAATGGAA: the sensor-assay potency score (higher = more potent) was -0.0169.

Consider TTCTCTAATAAATATAGTGTAT, for which the sensor-assay potency score (higher = more potent) is -1.07.

In the case of TGATCTTAGACACATTTCCTGT, the sensor-assay potency score (higher = more potent) is -0.718.

TAAGTTATTCTACTATTCCTTT yielded a sensor-assay potency score (higher = more potent) of -0.571.

Regarding TTAGTTATTACAAGCACACAGG, the sensor-assay potency score (higher = more potent) was -0.438.

Regarding TAATATTGTACCCTAATCCAAA, the sensor-assay potency score (higher = more potent) is -1.28.

The target of the next experiment is XKRX. Described as above. As to conditions: shRNA.
In the case of TTCAGTAACACTTTCACTCCAA, the sensor-assay potency score (higher = more potent) came out at 0.565.

Sequence TAACAGAGAGCTAATCTGCTTG gave a sensor-assay potency score (higher = more potent) of 0.29.

For the sequence TCTATTAGCATCTTCTTTCGGG, the sensor-assay potency score (higher = more potent) was 0.547.

In the case of TAGCACAACTCTACCCAGGGGA, the sensor-assay potency score (higher = more potent) was determined as 0.12.

TAAGTTTCACTATTCTTTCGAT had a sensor-assay potency score (higher = more potent) of 0.293.

Regarding TAAACTCTGTCCATTGTCGAGG, the sensor-assay potency score (higher = more potent) was -0.536.

In turn, TTATCTTTGGCTAGATCTCTGT returned a sensor-assay potency score (higher = more potent) of -0.472.

Sequence TAGTCTACTACATTATGGGTGA had a sensor-assay potency score (higher = more potent) of -0.472.

The sequence TAAATGGAAAAGTAAATCGGGG yielded a sensor-assay potency score (higher = more potent) of -0.48.

In turn, TAGTCATCGTACTTGATCTGGA gave a sensor-assay potency score (higher = more potent) of 0.135.

TTCTCTACCAACCTCACACTAT: the sensor-assay potency score (higher = more potent) was -0.943.

Sequence AATACCATTAGCACAACTCTAC returned a sensor-assay potency score (higher = more potent) of -0.637.

The next experiment has as its target YAP1. Described as above. As to conditions: shRNA.
With TTGAACAAACTAAATGCTGTGA, the sensor-assay potency score (higher = more potent) came out at 0.444.

Consider TGCTGTGACATGAAGCATCTGA, for which the sensor-assay potency score (higher = more potent) was determined as 0.636.

The sequence TAAAGTATCTTGCTGGACGTTT displayed a sensor-assay potency score (higher = more potent) of -0.0595.

The sequence TGTTGAACAAACTAAATGCTGT displayed a sensor-assay potency score (higher = more potent) of 0.164.

TACATTAACAGCAGCAATGGAC yielded a sensor-assay potency score (higher = more potent) of -0.672.

In the case of TTGGTTGATAGTATCACCTGTA, the sensor-assay potency score (higher = more potent) is 0.588.

Regarding TTAGCCTGAAAACTGCAACTGG, the sensor-assay potency score (higher = more potent) is -0.22.

TTTGGTTGATAGTATCACCTGT gave a sensor-assay potency score (higher = more potent) of 0.841.

For the sequence TGTTGTTGTCTGATCGATGTGA, the sensor-assay potency score (higher = more potent) worked out at 0.751.

Take TTAAGGAAAGGATCTGAGCTAT: the sensor-assay potency score (higher = more potent) was -0.559.

TTAAGAAGTATCTCTGACCAGA: the sensor-assay potency score (higher = more potent) amounted to 0.035.

The sequence ATCTTTTTCTGTATTAGCCTGA had a sensor-assay potency score (higher = more potent) of 0.428.

In a further experiment the target is YARS. The description is as above. As to conditions: shRNA.
Sequence TTTTGCTGCCTGTTAATCCTGG showed a sensor-assay potency score (higher = more potent) of -0.733.

Regarding TATAGAAGCACACAGAAGCATG, the sensor-assay potency score (higher = more potent) is -1.29.

In the case of TACACATCTAGTGTGTACTCTT, the sensor-assay potency score (higher = more potent) is -0.195.

TTCTTCACATCCTCCTTCCGAT: the sensor-assay potency score (higher = more potent) is -0.429.

In turn, TTCTCATAGTAACTGACTCGGA registered a sensor-assay potency score (higher = more potent) of -0.794.

As to TAGTGTGTACTCTTTGCTGAGC, the sensor-assay potency score (higher = more potent) is -0.796.

For ATCTTCTCTACATACAGGCTGT, the sensor-assay potency score (higher = more potent) was -0.695.

For the sequence TTCTCGAAGACTTTCTTCTTGG, the sensor-assay potency score (higher = more potent) is -0.635.

TTGAATAGCCAAGTGCAGGGAG returned a sensor-assay potency score (higher = more potent) of 0.352.

TCTAGTGTGTACTCTTTGCTGA yielded a sensor-assay potency score (higher = more potent) of 0.0358.
